# Results as given in PubChem BioAssay (NCATS).
# Values joined by “and” are separate entries in the source; they are usually repeats but may differ in a detail not shown here. Equal values may be shown once. Inconclusive results are not listed. A number with no mark means an inactive call. Active and inactive are the calls of the source. Unless noted, calls come from the whole dose curve; as a rule, active = well fitted activation curve with a large enough effect; inconclusive = small, poorly fitted or top-dose-only effect; inactive = flat fitted curve, though single readings scatter.
# Experiments:
# [1] = qHTS assay for small molecule agonists of the antioxidant response element (ARE) signaling pathway (AID 651741; active = well fitted activation curve with a large enough effect in the signal ratio; the % refers to the signal ratio; note: potency is the fitted concentration of half-maximal effect; for activation: % of control where 0% means no effect); details: HepG2 ARE-bla reporter, beta-lactamase FRET ratio, 16 h; series mostly up to 96 µM
# Method in brief: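 Agonist activity is measured as ARE-driven beta-lactamase expression in a stable HepG2 reporter line, using 16 h compound treatment at 37 C and a FRET substrate fluorescence readout after 2 h.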
# [2] = qHTS assay for small molecule activators of the nuclear factor-kappa B (NF-kB) signaling pathway (AID 651749; active = well fitted activation curve with a large enough effect in the signal ratio; the % refers to the signal ratio; note: % of control where 0% means no effect); details: NF-kB-bla ME-180 cells, beta-lactamase FRET ratio, 16 h; hits give high values
# Method in brief: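 FRET-based beta-lactamase detection in ME-180 cells reports NF-kB response-element-driven transcription following overnight (16 hr) compound treatment.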
# [3] = biological target: Tumor necrosis factor (Homo sapiens) (UniProt P01375); test: qHTS assay to identify small molecules that stimulate Tumor Necrosis Factor-alpha (TNF-alpha) secretion (AID 651757; active = well fitted curve in the direction sought with a large enough effect in the signal ratio; the % refers to the signal ratio; note: 0% is about no effect); details: Human cells, HTRF 665/615 ratio; series mostly up to 92.2 µM
# Method in brief: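 Using 3000 THP-1 cells per well, compounds and controls were applied for 17 hrs at 37 C. Detection followed with two labeled anti-TNF-alpha antibodies (cryptate donor, XL665 acceptor) for 3 hr at room temperature, measured by TR-FRET.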
# [4] = qHTS assay to identify small molecules that stimulate interleukin-8 (IL-8) secretion (AID 651758; active = well fitted activation curve with a large enough effect in the signal ratio; the % refers to the signal ratio; note: potency is the fitted concentration of half-maximal effect; for activation: 0% is about no effect); details: HTRF ratio (665/615); series mostly up to 92.2 µM
# Method in brief: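 Secreted IL-8 measured homogeneously by TR-FRET (two labelled anti-IL-8 antibodies, 1-3 h at room temperature) after a 16 h, 37 C compound treatment of THP-1 cells at 2000 cells/well.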
# [5] = qHTS assay for environmental chemicals that activate the Aryl hydrocarbon Receptor (AhR) signaling pathway (AID 651777); details: 1A2-DRE human hepatoma cells, luciferase, 24 h; activation: hits give high values; note: nearly all actives have a fitted effect of over 15% in size; note: potency is the fitted concentration of half-maximal effect; for activation: % of control where 0% means no effect
# Method in brief: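 Human hepatoma 1A2-DRE cells stably carrying a DRE/CYP1A2 promoter–luciferase reporter, 1,200 cells/well, exposed to compound 24 hr at 37 C. Luciferase read by One-Glo luminescence after 30 min at room temperature; increased signal marks AhR activation.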
# [6] = qHTS assay for small molecule activators of the p53 signaling pathway (AID 651743; active = well fitted activation curve with a large enough effect in the signal ratio, not every such curve was filed as active; the % refers to the signal ratio; note: % of control where 0% means no effect); details: HCT-116 p53RE-bla, beta-lactamase FRET ratio, 16 h; activation: hits give high values
# Method in brief: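 A beta-lactamase reporter under p53 response element control, stably carried by HCT-116 cells, reported pathway activation. Test compounds were applied for 16 hours at 37 C, and fluorescence was measured 2 hours after adding the B/G FRET substrate.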
# Sequence of Tumor necrosis factor (Homo sapiens) (P01375 whole entry, looked up): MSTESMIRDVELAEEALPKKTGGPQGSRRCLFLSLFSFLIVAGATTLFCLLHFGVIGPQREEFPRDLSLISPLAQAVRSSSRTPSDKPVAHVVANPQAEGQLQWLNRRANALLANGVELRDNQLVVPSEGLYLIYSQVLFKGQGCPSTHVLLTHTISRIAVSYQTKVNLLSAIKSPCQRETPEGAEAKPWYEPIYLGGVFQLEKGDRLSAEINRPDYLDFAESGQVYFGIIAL
compound,measurement,setting,value
COP(=O)(OC)OC=C(Cl)Cl,Potency,[1],37.6 µM (active) and 42.2 µM (active) and 30.6 µM (active)
same,activation,[2],1.84% and 0.182%
same,Potency,[3],inactive
same,Potency,[4],21.1 µM (active) and 66.8 µM (active)
same,activation,[5],2.56% [middle of 4 runs]
CN(C)C(=S)SC(=S)N(C)C,Potency,[1],24.3 µM (active)
COP(=S)(OC)Oc1ccc(Sc2ccc(OP(=S)(OC)OC)cc2)cc1,Potency,[1],61.1 µM (active)
same,activation,[6],9.51%
same,activation,[5],6.46%
NC(N)=NC(=O)c1nc(Cl)c(N)nc1N,Potency,[1],42.2 µM (active)
N#Cc1nn(-c2c(Cl)cc(C(F)(F)F)cc2Cl)c(N)c1S(=O)C(F)(F)F (stereo not given),Potency,[1],61.1 µM (active)
same,activation,[5],2.36%
Oc1c(Br)cc(Br)cc1Br,Potency,[1],42.2 µM (active)
same,activation,[2],-2.42% and -0.471%
same,Potency,[3],inactive
same,activation,[5],1.96% and 1.41%
C=CCOC(Cn1ccnc1)c1ccc(Cl)cc1Cl (stereo not given),activation,[6],19.4% and 4.84%
same,activation,[5],11.9% and 13.2%
CCNc1nc(Cl)nc(NCC)n1,Potency,[1],inactive
same,activation,[6],1.85%
same,activation,[5],-1.55%
CNC(=O)Oc1cccc2ccccc12,Potency,[1],33.5 µM (active) and 17.2 µM (active)
same,activation,[6],1.34%
same,activation,[2],0.189% and -3.62%
same,Potency,[3],inactive
same,Potency,[4],inactive
same,Potency,[5],39.8 µM (active) and 35.5 µM (active)
O=C(CCl)c1ccc(Cl)cc1Cl,activation,[2],-1.69%
same,Potency,[3],inactive
same,Potency,[4],3.76 µM (active)
same,activation,[5],0.547%
O=C(NC(=O)c1c(F)cccc1F)Nc1cc(Cl)c(OC(F)(F)C(F)C(F)(F)F)cc1Cl (stereo not given),Potency,[1],19.3 µM (active)
same,activation,[6],4.35%
same,activation,[2],1.78%
same,activation,[5],0.163%
